# Bioassay records deposited in PubChem BioAssay by National Center for Advancing Translational Sciences (NCATS).
# CHX counter = counter-screen for Shiga toxin inhibitors: cycloheximide protein synthesis inhibition. cell reporter, cycloheximide protein synthesis inhibition counterscreen. max response, %. 300,000 tested, 12% active; in the data active = max response mostly above about 13%, no sharp cut-off; inactive = mostly below about 14%; note: read at 38.3 µM for the half of the compounds with a filed dose
# Pf growth 48h = inhibits P. falciparum growth in the first generation, 48 h; P. falciparum luciferase growth in erythrocytes, 48 h; Potency, µM (highest dose often 28.7 µM), actives largely listed as inhibitors; 310,000 tested, 5.9% active; active = well fitted inhibition curve with a large enough effect; inconclusive = small, poorly fitted or top-dose-only effect, or another doubt; inactive = no such curve, though single readings can be large or run the other way
#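 Luminescence readout; reporter = integrated firefly luciferase in P. falciparum. RBC culture at 2% hematocrit, 0.1% parasitemia final, 37 C/5% CO2; decreased signal taken as growth inhibition.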
# Shiga inhibitor = Shiga toxin inhibition. inhibition, % at 38.7 µM. 290,000 tested, 9.2% active. Vero cells, Shiga toxin protein synthesis inhibition reporter; in the data active = inhibition mostly above about 28%, no sharp cut-off; inactive = mostly below about 43%
# SARS PLpro yeast = blocks SARS-CoV papain-like protease in a yeast assay | S. cerevisiae expressing SARS-CoV PLpro, growth rescue | Potency, µM (top dose mostly 32.9 µM), most hits filed as activators | 330,000 tested, 0.19% active | AID 485353; note: nearly all actives have a fitted effect of over 55% in size
# Pf growth 96h = P. falciparum growth inhibition at 96 hour, primary screen for plastid delayed-death inhibitors; AID 504834; 320,000 tested, 6.9% active; P. falciparum luciferase reporter growth, 96 h; Potency, µM (highest dose often 28.7 µM), most hits filed as inhibitors; active = well fitted inhibition curve with a large enough effect; inconclusive = small, poorly fitted or top-dose-only effect, or another doubt; inactive = no such curve, though single readings can be large or run the other way
#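 Two-generation exposure (96 h) targets delayed-death phenotype. Reporter parasites carrying integrated firefly luciferase, in red cells at 2% hematocrit and 0.05% parasitemia final, kept at 37 C, 5% CO2; luminescence loss indicates inhibition.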
# NS1 inh = influenza NS1 inhibition | Potency, µM (series often up to 46.1 µM) | 270,000 tested, 0.4% active | AID 2326; note: actives are rising curves; nearly all actives have a fitted effect of over 50% in size
#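 S. cerevisiae expressing influenza A NS1, grown in glucose, washed, then diluted 1:100 into pH 6.0 -URA galactose medium with 23 nl compound. Growth recovery read as OD600; NS1-free strain serves as control.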
# Hits are given with their value; n = inactive; u = inconclusive; x = not tested or not shown; + = active, no number. Rows were chosen to be rich in hits. Some 21% of all compounds tested hit in one or more screens of this group. Unless noted, calls come from the whole dose curve.
SMILES,CHX counter,Pf growth 48h,Shiga inhibitor,SARS PLpro yeast,Pf growth 96h,NS1 inh
Cn1c(C(C)(O)C(O)c2ccccc2)nc2ccccc21 (configuration not stated),n,n,n,n,n,n
CC1=CC(=C(C#N)C#N)C=C(C)N1CCC(C)C,n,n,n,n,u,x
O=C(NC1CCCC1)C(c1cccnc1)N(Cc1ccccc1)C(=O)c1csnn1 (configuration not stated),n,n,n,n,n,n
Cc1cc(NC(=O)c2ccccc2C)n(-c2cccc(F)c2)n1,n,n,n,n,n,n
CSCC[C@H](NC(=O)N1CCn2c1nc1ccccc12)C(=O)NCc1ccco1,n,n,n,n,n,n
CCOC(=O)NN1C(=O)c2ccccc2NC1c1ccc(OC)cc1OC (configuration not stated),n,n,n,n,n,x
COc1ccc(C(F)(F)F)cc1N/C=C/c1nnnn1-c1ccc2ccccc2c1,n,n,n,n,n,n
O=C(Cc1cccc2ccccc12)N/N=C/c1ccc(OC(=O)/C=C/c2ccco2)cc1,n,12µM,n,n,u,n
CCOC(=O)C1(Cc2cccc(Cl)c2)CCCN(C(=O)CCSC)C1 (configuration not stated),21.7,n,n,n,n,n
O=C(Nc1ccon1)c1ccc(S(=O)(=O)N2CCCCCC2)cc1,n,9.3µM,n,n,u,u
COc1cc(CNc2cccc3[nH]c(C(F)(F)F)nc23)cc(OC)c1,n,2.1µM,n,n,n,u
CCCCCC(=O)C(=O)c1ccc(O)cc1O,n,n,n,n,n,n
CC(C)(C)C1(O)CC(C(F)(F)F)=NN1C(=O)CCCc1ccccc1 (configuration not stated),n,n,n,n,n,n
COc1ccccc1N1CCN(S(=O)(=O)c2cc(C(F)(F)F)cc(C(F)(F)F)c2)CC1,n,6.6µM,n,n,6.6µM,n
O=C(CCn1cnc2ccccc2c1=O)Nc1cccc(Cl)c1Cl,n,n,n,n,n,n
O=C(CCc1nnc(Cc2ccc(-c3ccccc3)cc2)o1)N1CCCC1,n,u,n,n,9.3µM,n
CC(C)N1CCc2c(sc(NC(=O)c3nc4ccccc4s3)c2C(N)=O)C1,n,n,n,n,n,x
COc1ccccc1C(=O)Nc1cc(-c2nn3c(C)nnc3s2)ccc1C,x,x,x,x,x,n
Cc1c(C(=O)N/N=C/c2cccnc2)sc(N)c1C#N,12,u,n,n,u,n
CC(/C=C1\SC(=S)N(CCCC(=O)Nc2ccc(C(=O)O)cc2)C1=O)=C\c1ccccc1,n,u,n,n,u,n
Cc1ccc(C(=O)COC(=O)c2cccs2)cc1,n,n,n,n,n,n
Cc1cc(C)cc(N(CC(=O)Nc2ccc(C(F)(F)F)cc2)S(=O)(=O)c2c(C)[nH]c(=O)[nH]c2=O)c1,n,15µM,n,n,n,n
C=CCn1c2ccccc2c(=O)c2cc(C#CC3(O)CCCCC3)ccc21,44,n,55,n,u,n
CC[N+]1(C)CC2CCC(C)(C1)C2(C)C (configuration not stated),n,n,n,n,u,n
COc1ccc(S(=O)(=O)NCCC(=O)NC(C)c2ccccc2)cc1 (configuration not stated),n,n,n,n,7.4µM,n
SMILES,CHX counter,Pf growth 48h,Shiga inhibitor,SARS PLpro yeast,Pf growth 96h,NS1 inh
OC1C(O)C(O)C(O)C(O)C1O (configuration not stated),n,n,n,x,n,x
Cc1nc(-c2ccccc2)sc1C(=O)/C=C/c1ccc(Cl)cc1,n,u,n,n,u,n
CN(C)CCCOc1ccc(Cl)cc1Br,n,n,n,n,n,n
COc1ccccc1CNCc1cc(=O)oc2c(C)c(C)ccc12,n,n,n,n,n,n
COc1ccc(Cl)cc1NC(=O)CN(C)CC(=O)Nc1ccc(Br)cc1,n,n,n,n,n,x
O=C(COC(=O)c1ccccc1[N+](=O)[O-])NCCCc1ccccc1,38,n,70,n,n,n
Cc1cc(-c2nnc(CCC(=O)N(CC3CCC3)CC3CCCO3)o2)no1 (configuration not stated),44.0,n,78.1,n,n,n
CN1CCN(CCNC(=O)c2ccc3nc(-c4ccc(F)cc4)c(-c4ccc(F)cc4)nc3c2)CC1,n,9.3µM,n,n,u,n
O=S(=O)(Cc1ccc(Cl)cc1)c1ccccc1-c1nnc(-c2ccccc2)o1,n,n,n,n,n,n
Cc1ccc(-n2nnnc2SCC(=O)Nc2ccccc2-c2ccccc2)cc1C,n,n,n,n,4.7µM,n
c1cc(CN2CCCNCCNCCCNCC2)ccc1CN1CCCNCCNCCCNCC1,n,x,n,x,x,x
O=C(Cn1nnc2ccccc2c1=O)N[C@@H](Cc1ccccc1)C(=O)O,n,n,n,n,n,n
CN1CCN(c2ccc(NC(=O)COc3ccccc3)cc2Cl)CC1,44,n,83,n,n,n
Cc1c(N=C2NN=C(c3c[nH]c4ccccc34)CS2)c(=O)n(-c2ccccc2)n1C,n,4.1µM,n,n,u,n
Nc1ccccc1Oc1ncc(C(F)(F)F)cc1Cl,n,5.2µM,n,n,n,n
N#CC1=C(N)N2C(=C(C#N)C13CCCC3)Nc1ccccc12,8.8,n,51,n,u,n
O=C1CC(/C=C/c2ccccn2)=Nc2ccccc2N1,22,u,57,n,n,x
COc1ccc(Cl)cc1S(=O)(=O)Oc1ccc(NC(C)=O)cc1,n,n,n,n,u,n
CN1CCC(N(C)C(=S)Nc2ccc(SC(F)F)cc2)CC1,24.4,n,+,n,n,n
COC(=O)c1cc(S(=O)(=O)NCc2cccc(Br)c2)c[nH]1,n,n,n,n,9.28µM,n
Nc1nc(Cl)cc(Nc2ccccc2Cl)n1,11.7,n,n,n,n,n
CCOC(=O)c1sc2ncnc(NCc3ccco3)c2c1C,n,x,n,n,n,n
O=C(/C=C/c1ccc2c(c1)OCO2)NCC1CCCO1 (configuration not stated),37,n,63,n,n,x
CCC(=O)Nc1c(C(=O)Nc2ccc3c(c2)OCCO3)oc2ccccc12,n,n,88,n,n,x
S=C=Nc1ccc(N=C=S)cc1,x,n,x,x,n,x
